ADAM17 inh – ADAM17 inhibitors, primary screen, biochemical, QFRET; AID 720648, 2013; 370,000 compounds, 0.83% hits; recombinant ADAM17, EDANS/DABCYL FRET peptide cleavage; Disintegrin and metalloproteinase domain-containing protein 17 (Homo sapiens), P78536; inhibition, % at 6.95 µM;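 active = inhibition above the mean of compounds lying between control limits plus 3 SD, set per campaign, cut at about 8.5% in these data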;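 also: 0% = DMSO-only wells as the low control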
ADAM10 inh – human ADAM10 inhibitors, primary screen, biochemical, QFRET, HTS. Disintegrin and metalloproteinase domain-containing protein 10 (Homo sapiens), O14672. inhibition, % at 7 µM. 370,000 compounds, 0.62% hits. recombinant ADAM10, EDANS/DABCYL FRET peptide cleavage, 3 h. AID 720582, 2013;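 active = inhibition above a per-campaign cutoff equal to the mean of compounds falling between control-based bounds plus 3 SD, cut at about 20% in these data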;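 also: 0% = DMSO wells while the 100% control is not disclosed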
A3G deaminase – APOBEC3G DNA deaminase inhibitors, primary screen, biochemical, fluorescence, single-stranded DNA substrate, uHTS. DNA dC->dU-editing enzyme APOBEC-3G (Homo sapiens), Q9HC16. recombinant A3G, ssDNA deamination FAM/TAMRA fluorescence. inhibition, % at 20 µM. AID 493012, 2011. 330,000 compounds, 0.28% hits;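 active = inhibition of at least 40% at 20 µM, with no more than 30% in the related APOBEC3A deaminase screen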;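 also: plate controls were DMSO wells with A3G for no effect and wells lacking A3G enzyme for full effect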
A3A deaminase – APOBEC3A ssDNA deaminase inhibitors, primary screen, selectivity assay for APOBEC3G inhibitor project, biochemical, FAM/TAMRA oligo cleavage fluorescence. DNA dC->dU-editing enzyme APOBEC-3A (Homo sapiens), P31941. recombinant A3A, FAM/TAMRA ssDNA deamination fluorescence. inhibition, % at 20 µM. 330,000 compounds, 0.41% hits. AID 493011, 2011;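 active = at least 40% inhibition at 20 µM here, with at most 30% in a related deaminase screen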;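 also: plate controls were A3A with DMSO for no effect and wells lacking A3A enzyme for full effect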
CendR NRP1 mod – modulators of CendR peptide binding to NRP-1, primary screen, biochemical, fluorescence polarization, uHTS; FAM-RPARPAR peptide binding to NRP-1; inhibition, % at 25 µM; 360,000 compounds, 0.85% hits; Neuropilin-1 (Homo sapiens), O14786;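 active = inhibition or corrected inhibition above about 18%, plus a signal ratio from 0.5 to 1.5, limit read from the data, passing the limit was not always enough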
Target sequence (O14786 whole entry, looked up): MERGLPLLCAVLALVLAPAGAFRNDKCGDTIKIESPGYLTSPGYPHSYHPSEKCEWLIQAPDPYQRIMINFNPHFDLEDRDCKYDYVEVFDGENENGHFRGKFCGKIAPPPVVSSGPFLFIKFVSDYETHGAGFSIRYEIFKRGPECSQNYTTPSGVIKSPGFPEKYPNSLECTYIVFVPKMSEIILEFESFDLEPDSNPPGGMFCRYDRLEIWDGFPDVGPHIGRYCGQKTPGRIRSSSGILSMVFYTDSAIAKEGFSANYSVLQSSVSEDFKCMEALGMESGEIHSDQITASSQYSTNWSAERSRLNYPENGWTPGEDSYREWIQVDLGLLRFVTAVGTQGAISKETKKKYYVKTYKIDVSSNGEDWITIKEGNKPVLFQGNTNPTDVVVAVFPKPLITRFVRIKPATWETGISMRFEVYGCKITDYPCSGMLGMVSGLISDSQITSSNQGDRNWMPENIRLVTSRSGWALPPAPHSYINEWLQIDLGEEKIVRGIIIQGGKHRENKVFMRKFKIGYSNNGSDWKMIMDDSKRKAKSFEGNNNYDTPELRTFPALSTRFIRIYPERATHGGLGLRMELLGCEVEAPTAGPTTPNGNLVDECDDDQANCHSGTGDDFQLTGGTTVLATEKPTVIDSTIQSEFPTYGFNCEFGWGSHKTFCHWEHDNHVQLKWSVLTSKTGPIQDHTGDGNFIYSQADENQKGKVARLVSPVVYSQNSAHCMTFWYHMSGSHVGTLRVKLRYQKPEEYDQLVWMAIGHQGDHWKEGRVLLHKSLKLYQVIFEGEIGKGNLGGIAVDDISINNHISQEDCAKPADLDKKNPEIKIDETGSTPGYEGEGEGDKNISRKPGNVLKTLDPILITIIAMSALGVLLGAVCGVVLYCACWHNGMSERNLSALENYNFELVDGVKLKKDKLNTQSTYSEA
ADAM10 counter – ADAM10 inhibitors, counter-screen for ADAM17 exosite inhibitor project, biochemical, FRET, human ADAM10. shares compounds with ADAM17 inh. inhibition, % at 6.95 µM. recombinant ADAM10, EDANS/DABCYL FRET peptide cleavage, 3 h. 2,900 compounds, 47% hits;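 active = mean inhibition over the triplicate runs exceeds the activity threshold set in the earlier primary screen, cut at about 20% in these data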;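 also: 0% = DMSO wells and 100% = marimastat wells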
ADAM17 confirm – ADAM17 inhibitors, hit retest, confirmation, biochemical, QFRET peptide cleavage | shares compounds with ADAM17 inh | recombinant ADAM17, EDANS/DABCYL QFRET peptide cleavage | inhibition, % at 6.95 µM | 2,900 compounds, 65% hits;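 active = mean inhibition across replicates above the hit cutoff set in the primary screen, cut at about 8.5% in these data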;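 also: 0% = DMSO wells and 100% = marimastat wells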
Starred values were filed as active, the others as inactive; x = not tested or not shown. In the library only some 2.4% were active in any assay of this set; here they are far more common.

SMILES	ADAM17 inh	ADAM10 inh	A3G deaminase	A3A deaminase	CendR NRP1 mod	ADAM10 counter	ADAM17 confirm
O=C(OCc1cn(Cc2cccc(Cl)c2)nn1)N1CCOCC1	-9	-3	x	x	x	x	x
CC(C)C[C@@H](CN1CCC[C@H]1CN1C(=O)C(=O)NC[C@@H]1Cc1ccccc1)N1C[C@H](Cc2ccc(O)cc2)N(CC2CCCCC2)C(=O)C1=O	10*	9	x	x	0	20*	11*
CCn1c(Cc2ccccc2)nnc1SCC(=O)Nc1nc2ccccc2s1	3	8	-5	-4	2	x	x
NC(=O)CSc1nnc(-c2ccccn2)n1Cc1ccco1	-6	1	0	2	1	x	x
C=C(C)CN1CCN(S(=O)(=O)c2ccc(C)c(N(C)S(=O)(=O)c3ccc(C)cc3)c2C)CC1	10*	6	-5	0	-6	14	11*
COc1ccc(S[C@]2(C(=O)N3CCN(c4ncccn4)CC3)CC(=O)N(P(=O)(OC)OC)[C@@H]2c2ccc(OC)cc2)cc1	2	-2	x	x	x	x	x
COc1cc(OC)c(NC(=O)Cc2cccs2)cc1Cl	-3	7	-6	-6	-1	x	x
CN(C(=O)c1ccc(NC(=O)Cc2cccc(NC(=O)C3CCCN(C(=O)C4CCCC4)C3)c2)cc1)C1CCCC1 (centres undefined)	9.4*	5	-5	-1	22	18	9
O=S(=O)(c1ccc(Cl)cc1)N1CCCC1c1nc(-c2ccc(Cl)cc2)no1 (centres undefined)	9.8*	15	-8	-6	2	2	3
O=C(N[C@@H](Cc1cccnc1)C(=O)N1CCC[C@H]1C(=O)NC1CCCC1)c1ccccc1	-7	-7	x	x	x	x	x
CCOC(=O)/C(=N/Nc1ccccc1)c1csc(Nc2ccccc2)n1	11*	1	-6	-2	5	10	8
Cc1c(Cl)c(-c2n[nH]c(=S)n2CC(C)C)nn1C	0	-2	28	5	7	x	x
O=C(CSc1ccccn1)Nc1ccccc1F	1	0	-7	-5	8	x	x
COc1ccc(C=NNc2nc3ccccc3s2)cc1	1	-12	x	x	16	x	x
COc1cccc(C(O)c2ncc(-c3cccc(C(F)(F)F)c3)[nH]2)c1 (centres undefined)	10*	-3	x	x	7	14	9.8*
Cc1nn(C)cc1S(=O)(=O)N1CCCC(C(=O)O)C1 (centres undefined)	-4	-11	-6	-1	-3	x	x
COc1ccc2ccccc2c1C=Nn1c(-c2n[nH]c3c2CCC3)n[nH]c1=S	10*	11	x	x	x	0	3
CCOC(=O)[C@@]12CCCC=C1N(CCc1ccc(Cl)cc1)C(=O)[C@H]2CC(=O)NCc1cccs1	5	12	x	x	x	x	x
CNC(=O)CSCc1cnn(-c2ccccc2)c1-n1cccc1	0	-8	-7	0	-9	x	x
C/C(=N\NC(=S)NCc1ccccc1)c1ccc(Br)cc1	3	7	3	-6	4	x	x
Cc1cccc(/C=N/n2c(-c3ccco3)n[nH]c2=S)c1	-4	-1	35	-5	12	x	x
Cc1ccc([N+](=O)[O-])cc1N(CC(=O)NC1CCCC1)S(C)(=O)=O	-2	2	4	3	2	x	x
O=C(Nc1nc2ccccc2s1)C1CCCO1 (centres undefined)	-2	1	0	0	-10	x	x
Cc1ccccc1NC(=O)C1CC(=O)N(c2ccc3c4c(cccc24)CC3)C1 (centres undefined)	0	5	-6	0	-2	x	x
CC1CN(C(=O)COc2ncnc3ccccc23)CC(C)O1 (centres undefined)	9.7*	-4	-4	-1	4	-6	1
SMILES	ADAM17 inh	ADAM10 inh	A3G deaminase	A3A deaminase	CendR NRP1 mod	ADAM10 counter	ADAM17 confirm
CCN(CC)Cc1cc(C(=O)O)c(C)o1	-6	-2	-9	-2	-11	x	x
O=C(CN1c2ccccc2Sc2ccccc21)N/N=C/c1ccc([N+](=O)[O-])cc1	13*	15	-6	-4	-6	29*	17*
O=C(O)c1cccc(NC(=O)C23CC4CC(C2)CC(n2cnc(Cl)n2)(C4)C3)c1	-5	10	-3	-9	5	x	x
COC(=O)C1=C(C)N(Cc2cccc(C(F)(F)F)c2)C(=NCc2cc(OC)c(OC)c(OC)c2)NC1c1cccc(F)c1 (centres undefined)	-1	1	x	x	x	x	x
Cc1onc(-c2ccccc2)c1C(=O)Nc1ccc(Cl)c(S(=O)(=O)N2CCOCC2)c1	11*	-4	-6	4	2	10	6
O=C(Nc1cccc(F)c1)N(Cc1ccc(Cl)cc1)CC(O)C(F)(F)F (centres undefined)	9.9*	9	-2	-1	-5	36*	20*
Cc1cc(C)c2c(=O)[nH][nH]c2n1	12*	5	x	x	9	1	7
COc1cccc(C(=O)Nc2ccc(C)cc2)c1	-2	6	-2	2	-6	x	x
COC(=O)CN1C(=O)C2(C(C#N)=C(N)Oc3c2c(C)nn3-c2ccccc2)c2ccccc21 (centres undefined)	13*	4	-8	-4	5	-2	2
C[C@H](NC(=O)N1CCn2c1nc1ccccc12)C(=O)NC1CC1	1	-1	-5	-1	10	x	x
Cc1ccc(S(=O)(=O)N(CC(=O)Nc2cccc(N(C)S(C)(=O)=O)c2)c2ccc(Cl)c(Cl)c2)cc1	13*	25*	1	-1	9	39*	22*
CC1C(=O)N(Cc2cn(CCC3OCCO3)nn2)CCS(=O)(=O)N1Cc1ccc(-c2ccc(Cl)cc2)cc1 (centres undefined)	8.6*	15	x	x	-7	13	5
CCC(C)[C@H](NC(=O)[C@@H]1CSC2c3ccccc3C(=O)N21)C(=O)NCC1CCCO1 (some centres undefined)	12*	1	2	-1	1	7	3
NS(=O)(=O)c1ccc(N/N=C/C=C/c2ccccc2[N+](=O)[O-])cc1	8.7*	17	-10	-4	-22	19	19*
